An excerpt weighted towards active compounds, which were near 6.8% of everything screened.
PTAP TSG101 blk = qHTS Assay for Iinhibitors of HIV-1 Budding by Blocking the Interaction of PTAP/TSG101. Tumor susceptibility gene 101 protein (Homo sapiens), Q99816. Fluorescence polarization, FITC-PTAP peptide / Tsg101 binding. Potency, µM (titrated, usually from 115 µM), without a hit: at the highest dose activity change, negative = inhibition, hits mostly inhibitors. 340,000 tested, under 10 active. AID 493005, 2010; active = well fitted inhibition curve with a large enough effect in the main read-out, with a control signal flat, not every such curve was filed as active; inconclusive = small, poorly fitted or top-dose-only effect, or effect the other way, or a change in a side signal; inactive = no such curve, though single readings can be large or run the other way; also: % of control where 0% means no effect
Target sequence (Q99816 whole entry, looked up): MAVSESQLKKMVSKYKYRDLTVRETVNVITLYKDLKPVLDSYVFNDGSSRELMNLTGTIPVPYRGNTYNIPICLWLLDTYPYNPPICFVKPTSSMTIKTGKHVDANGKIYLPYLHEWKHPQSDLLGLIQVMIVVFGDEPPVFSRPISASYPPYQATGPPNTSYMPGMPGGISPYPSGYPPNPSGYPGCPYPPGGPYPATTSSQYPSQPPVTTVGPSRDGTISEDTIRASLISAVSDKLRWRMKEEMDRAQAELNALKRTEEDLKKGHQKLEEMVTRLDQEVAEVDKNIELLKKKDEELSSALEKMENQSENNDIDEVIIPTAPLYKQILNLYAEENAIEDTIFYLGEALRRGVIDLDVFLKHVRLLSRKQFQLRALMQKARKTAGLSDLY
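Fluorescence anisotropy tracks displacement of a FITC-tagged PTAP peptide (50 nM) from the Tsg101 binding domain (10 uM), following a 20 min room-temperature incubation at pH 7.5.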
SW480 rerep = A quantitative high throughput screen for small molecules that induce DNA re-replication in SW480 colon adenocarcinoma cells. SW480 DNA re-replication, Hoechst DNA content imaging, 48 h. Potency, µM (titrated, usually from 46.1 µM), for inactives: at the highest dose re-replication activation, usual class: activators. 1.8% of 340,000 active. AID 624297, 2012; also: % of control where 0% means no effect; nearly all actives have a fitted effect of over 55% in size
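Quantitative HTS format with DMSO vehicle controls; 48 hr drug incubation at 37 C, then 40 min Hoechst staining and scanning imager measurement at 405 nm excitation.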
PINK1 expr mod = A Quantitative High throughput Screen to Identify Chemical Modulators of PINK1 Expression. PINK1 immunofluorescence, high-content cytometry, 24 h. Potency, µM (titrated, usually from 76.6 µM), for the others: at the top dose activation (PINK1 increase), most hits filed as activators. AID 624263, 2012. 0.2% of 410,000 active; active = well fitted activation curve with a large enough effect; inconclusive = small, poorly fitted or top-dose-only effect; cell line not stated here; also: % of control where 0% means no effect; nearly all actives have a fitted effect of over 65% in size
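Fluorescence from anti-PINK1 antibody, together with nuclear and cell stains, was scanned on a laser-scanning cytometer. Before staining, stable-line cells were incubated 24 hours with compounds at 5 concentrations; primary antibody 12 h at 10 degrees C.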
MCF10A rerep = A quantitative high throughput screen for small molecules that induce DNA re-replication in MCF 10a normal breast cells; AID 624296, 2012; MCF 10A DNA re-replication, Hoechst nuclear intensity, 48 h; 2.9% of 350,000 active; Potency, µM (series often up to 46.1 µM), inactives show at the top dose activity, positive = re-replication, actives largely listed as activators; also: % of control where 0% means no effect; nearly all actives have a fitted effect of over 50% in size
KB-V1 cytotox = qHTS assay for MDR1-selective chemotherapeutics: Primary screen using the drug-selected MDR subline cells KB-V1; KB-V1 MDR cells viability, CellTiter-Glo, 72 h; Potency, µM (highest dose often 46.1 µM), usual class: cytotoxic; 3.4% of 400,000 active; AID 1347076, 2019; also: % is scaled to controls: 0 for no effect and ±100 for the full control effect; nearly all actives have a fitted effect of over 60% in size
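Cytotoxicity via CellTiter-Glo luminescence after 72 h compound exposure at 37 degrees C. Cells: drug-selected KB-V1 line, DMEM phenol-red free plus 10% FBS. Compounds tested at multiple concentrations; normalized data fitted to concentration-effect curves.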
KB-3-1 tox = qHTS assay for MDR1-selective chemotherapeutics: Primary screen using the parental adenocarcinoma cell KB-3-1; KB-3-1 viability, CellTiter-Glo ATP luminescence, 72 h; Potency, µM (series often up to 46.1 µM), usual class: cytotoxic; 1.4% of 400,000 active; also: % is scaled to controls: 0 for no effect and ±100 for the full control effect; nearly all actives have a fitted effect of over 60% in size
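Luminescent ATP read-out (CellTiter-Glo) measures survival of drug-naive KB-3-1 cells after 72 h compound exposure at 37 °C. Titration series was screened from lowest to highest concentration, with DMSO vehicle plates as background controls.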
Numbers without * were called inactive; i = inactive; ? = inconclusive; / = not tested or not shown; [ ] = dose if it differs, or a comment. Unless noted, calls follow the shape of the dose curve; as a rule, active = well fitted curve in the direction sought with a large enough effect; inconclusive = small, poorly fitted or top-dose-only effect, or another doubt; inactive = no such curve, though single readings can be large; an effect the other way counts as inactive or inconclusive. Potency is read from the fitted curve at half-maximal effect.

SMILES | PTAP TSG101 blk | SW480 rerep | PINK1 expr mod | MCF10A rerep | KB-V1 cytotox | KB-3-1 tox
COc1ccc(C)cc1NC(=O)Cn1c(=O)cc(C)c2c(C)nn(C)c21 | / | / | 2% | / | / | /
COc1ccc(/C=C/C(=O)N2CCC(C(N)=O)CC2)cc1S(=O)(=O)N1CCOCC1 | -1% | -2% | 0% | 0% | i | i
COc1cccc(C(=O)NCCS(=O)(=O)N(C)C2CCCCC2)c1 | -1% | -4% | -1% | -4% | 12µM* | i
Cc1c(CC(=O)NCCc2ccccc2)c(=O)oc2c(C)c3occ(C(C)(C)C)c3cc12 | / | / | 1% | / | / | /
COc1ccc(C2c3c(n(C)c4ccccc34)C(=O)N2CC(=O)Nc2cccc(Cl)c2)cc1 (centres undefined) | / | / | 6% | / | i | i
C#CCN(Cc1ccco1)C(=O)c1ccc(OC2CCN(Cc3ccccn3)CC2)cc1 | -2% | 6% | 2% | ? | 16µM* | i
O=S(=O)(c1ccc2nc(Nc3ccccc3)ccc2c1)N1CCCCC1 | -1% | 2.8µM* | ? | ? | i | ?
Cc1c(Cl)cccc1N1CCn2c1nc1c2c(=O)n(CC(=O)O)c(=O)n1C | / | / | 0% | / | i | i
O=C(Nc1nc(-c2ccc(Oc3ccccc3)cc2)cs1)C1=COCCO1 | -2% | -5% | 3% | 19% | 18µM* | ?
O=c1[nH]c(S)c(/C=C2\C=Nc3ccccc32)s1 | ? | -1% | 0% | 1% | i | i
COC(=O)c1ccc(/C=N/OCC(=O)NC2CCCC(C)C2C)cc1 (centres undefined) | -8% | 2% | 2% | -7% | i | i
Cc1ccccc1NC(=O)C(=O)NCC(c1ccc2c(c1)OCO2)N1CCN(c2ccccc2)CC1 (centres undefined) | / | / | 3% | / | / | /
COc1ccc2nc(-c3ccccc3)cc(C(=O)N3CCC3)c2c1 | 0% | -4% | 1% | ? | i | i
Cc1cc(NC(=O)/C(C#N)=C/c2ccc(-c3ccc(SC(F)F)cc3)o2)n(-c2ccccc2)n1 | ? | ? | ? | 5.8µM* | i | i
CCc1c(-c2ccccc2OC)ncn1Cc1cccc(-c2ccccc2)c1 | / | / | / | / | ? | 13µM*
CCOC(=O)[C@]12CCC=C1N(Cc1ccc(Cl)cc1Cl)C(=O)[C@H](CC(=O)NCc1ccc(OC)c(OC)c1)C2 | / | / | 3% | / | 5.2µM* | 7.3µM*
CC(C)(C)C1CCc2c(sc(NC(=O)c3cccs3)c2C(N)=O)C1 (centres undefined) | 0% | ? | 7% | 5.6µM* | i | i
COc1ccc(OC)c(C2C(C#N)=C(N)Oc3c2c(C)nn3-c2cccc(Cl)c2)c1 (centres undefined) | -2% | 6% | -2%[38.3 µM] | ? | i | 23µM*
COCc1c(C#N)c(NCCc2ccc(F)cc2)nc(C)c1[N+](=O)[O-] | -2% | -4% | 2% | ? | 5.2µM* | ?
CCOc1ccc(NC(=O)Cn2nc(Cc3cccnc3)c3ccccc3c2=O)cc1 | / | / | 0% | / | / | /
CCN(Cc1ccccc1)C(=O)Cn1c(=O)n(-c2cccc(C)c2)c(=O)c2c1c1cc(OC)ccc1n2C | / | / | 5% | / | i | i
CNC(=O)NC(=O)CSc1cccc(C(F)(F)F)c1 | -10% | 11% | / | 21µM* | i | i
COc1cc(OC)cc(N2C(=O)N(CC(=O)c3ccc(F)cc3)c3ccccc3S2(=O)=O)c1 | / | / | 1% | / | i | i
Cc1nc(-c2ccccc2)sc1C(=O)NN | -6% | ? | 11% | 18µM* | i | ?
Cc1ccc(NS(=O)(=O)c2cc(C(=O)N3CCc4ccccc4C3)ccc2Cl)cc1 | -6% | ? | / | ? | 16µM* | i

Compound activity from PubChem BioAssay.
